Measurements: article PMC11006913
Changes are numbered by the printed parent chain.

Columns and labels:
Assay in all cases: PBM; 200 nM protein, PBS
Conditions in all cases: dsDNA, one strand shown
[1] = target: NKX2-5 (Homo sapiens, UniProt P52952 125-210, R139K)
[2] = target: T1, NKX2-4 (Homo sapiens, UniProt Q9H2Z4 175-261, P217L)
T1 sequence: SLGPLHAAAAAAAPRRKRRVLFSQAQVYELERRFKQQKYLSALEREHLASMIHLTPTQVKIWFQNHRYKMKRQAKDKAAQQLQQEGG

[3] = target: T2, NKX2-4 (Homo sapiens, UniProt Q9H2Z4 175-261, T231S)
T2 sequence: T1 sequence with L43P, T57S

[4] = target: T3, NKX2-4 (Homo sapiens, UniProt Q9H2Z4 175-261)
T3 sequence: T1 sequence with L43P

[5] = target: T4, NKX2-6 (Homo sapiens, UniProt A6NCS4 118-204, R150C)
T4 sequence: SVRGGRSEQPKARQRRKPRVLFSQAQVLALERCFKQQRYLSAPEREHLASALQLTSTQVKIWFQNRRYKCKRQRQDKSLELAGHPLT

[6] = target: T5, NKX2-6 (Homo sapiens, UniProt A6NCS4 118-204)
T5 sequence: T4 sequence with C33R

[7] = target: T6, NKX2-4 (Homo sapiens, UniProt Q9H2Z4 175-261, R246Q)
T6 sequence: T1 sequence with L43P, R72Q

[8] = target: T7, NKX2-6 (Homo sapiens, UniProt A6NCS4 118-204, F151L)
T7 sequence: T4 sequence with C33R, F34L

[9] = target: NKX3-2 (Homo sapiens, UniProt P78367 192-278, P234S)
[10] = target: NKX2-5 (Homo sapiens, UniProt P52952 125-210)
[11] = target: NKX3-2 (Homo sapiens, UniProt P78367 192-278)
Chain of NKX3-2 (Homo sapiens, UniProt P78367 192-278) (P78367 192-278): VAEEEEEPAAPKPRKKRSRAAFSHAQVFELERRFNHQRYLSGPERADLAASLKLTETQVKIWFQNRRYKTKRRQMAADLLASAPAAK

Chain of NKX2-5 (Homo sapiens, UniProt P52952 125-210) (P52952 125-210): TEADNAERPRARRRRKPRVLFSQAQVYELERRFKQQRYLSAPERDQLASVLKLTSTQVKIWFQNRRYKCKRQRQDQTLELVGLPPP
Chain of NKX3-2 (Homo sapiens, UniProt P78367 192-278, P234S) (P78367 192-278 P234S): as the sequence (P78367 192-278) above, with P43S counted along it
Chain of NKX2-5 (Homo sapiens, UniProt P52952 125-210, R139K) (P52952 125-210 R139K): as the sequence (P52952 125-210) above, with R15K counted along it

| Sequence | binding signal [1] | binding signal [2] | binding signal [3] | binding signal [4] | binding signal [5] | binding signal [6] | binding signal [7] | binding signal [8] | binding signal [9] | binding signal [10] | binding signal [11] |
| --- | --- | --- | --- | --- | --- | --- | --- | --- | --- | --- | --- |
| AAGCACTT | 12.7 upbm affinity estimate (log intensity, higher = more binding, comparable within an allelic series) | 12.6 upbm affinity estimate (log intensity, higher = more binding, comparable within an allelic series) | 12.9 upbm affinity estimate (log intensity, higher = more binding, comparable within an allelic series) | 12.4 upbm affinity estimate (log intensity, higher = more binding, comparable within an allelic series) | 11.8 upbm affinity estimate (log intensity, higher = more binding, comparable within an allelic series) | 13.5 upbm affinity estimate (log intensity, higher = more binding, comparable within an allelic series) | 13.1 upbm affinity estimate (log intensity, higher = more binding, comparable within an allelic series) | 11 upbm affinity estimate (log intensity, higher = more binding, comparable within an allelic series) | 12.5 upbm affinity estimate (log intensity, higher = more binding, comparable within an allelic series) | 12.5 upbm affinity estimate (log intensity, higher = more binding, comparable within an allelic series) | 12.6 upbm affinity estimate (log intensity, higher = more binding, comparable within an allelic series) |
| AGCACTTA | 12.9 upbm affinity estimate (log intensity, higher = more binding, comparable within an allelic series) | 12.6 upbm affinity estimate (log intensity, higher = more binding, comparable within an allelic series) | 13 upbm affinity estimate (log intensity, higher = more binding, comparable within an allelic series) | 12.5 upbm affinity estimate (log intensity, higher = more binding, comparable within an allelic series) | 12 upbm affinity estimate (log intensity, higher = more binding, comparable within an allelic series) | 13.7 upbm affinity estimate (log intensity, higher = more binding, comparable within an allelic series) | 13.1 upbm affinity estimate (log intensity, higher = more binding, comparable within an allelic series) | 11.3 upbm affinity estimate (log intensity, higher = more binding, comparable within an allelic series) | 12.9 upbm affinity estimate (log intensity, higher = more binding, comparable within an allelic series) | 12.8 upbm affinity estimate (log intensity, higher = more binding, comparable within an allelic series) | 12.9 upbm affinity estimate (log intensity, higher = more binding, comparable within an allelic series) |
| CCACTTAA | 13.4 upbm affinity estimate (log intensity, higher = more binding, comparable within an allelic series) | 12.8 upbm affinity estimate (log intensity, higher = more binding, comparable within an allelic series) | 13.2 upbm affinity estimate (log intensity, higher = more binding, comparable within an allelic series) | 12.7 upbm affinity estimate (log intensity, higher = more binding, comparable within an allelic series) | 12.3 upbm affinity estimate (log intensity, higher = more binding, comparable within an allelic series) | 14.1 upbm affinity estimate (log intensity, higher = more binding, comparable within an allelic series) | 13.3 upbm affinity estimate (log intensity, higher = more binding, comparable within an allelic series) | 11.5 upbm affinity estimate (log intensity, higher = more binding, comparable within an allelic series) | 13.2 upbm affinity estimate (log intensity, higher = more binding, comparable within an allelic series) | 13.2 upbm affinity estimate (log intensity, higher = more binding, comparable within an allelic series) | 13.3 upbm affinity estimate (log intensity, higher = more binding, comparable within an allelic series) |
| CAAGTGGC | 12.5 upbm affinity estimate (log intensity, higher = more binding, comparable within an allelic series) | 12.4 upbm affinity estimate (log intensity, higher = more binding, comparable within an allelic series) | 12.8 upbm affinity estimate (log intensity, higher = more binding, comparable within an allelic series) | 12.3 upbm affinity estimate (log intensity, higher = more binding, comparable within an allelic series) | 11.7 upbm affinity estimate (log intensity, higher = more binding, comparable within an allelic series) | 13.4 upbm affinity estimate (log intensity, higher = more binding, comparable within an allelic series) | 12.9 upbm affinity estimate (log intensity, higher = more binding, comparable within an allelic series) | 10.7 upbm affinity estimate (log intensity, higher = more binding, comparable within an allelic series) | 12.5 upbm affinity estimate (log intensity, higher = more binding, comparable within an allelic series) | 12.4 upbm affinity estimate (log intensity, higher = more binding, comparable within an allelic series) | 12.6 upbm affinity estimate (log intensity, higher = more binding, comparable within an allelic series) |
| AAGTGGCT | 12.5 upbm affinity estimate (log intensity, higher = more binding, comparable within an allelic series) | 12.5 upbm affinity estimate (log intensity, higher = more binding, comparable within an allelic series) | 12.9 upbm affinity estimate (log intensity, higher = more binding, comparable within an allelic series) | 12.4 upbm affinity estimate (log intensity, higher = more binding, comparable within an allelic series) | 11.8 upbm affinity estimate (log intensity, higher = more binding, comparable within an allelic series) | 13.4 upbm affinity estimate (log intensity, higher = more binding, comparable within an allelic series) | 13 upbm affinity estimate (log intensity, higher = more binding, comparable within an allelic series) | 10.6 upbm affinity estimate (log intensity, higher = more binding, comparable within an allelic series) | 12.8 upbm affinity estimate (log intensity, higher = more binding, comparable within an allelic series) | 12.4 upbm affinity estimate (log intensity, higher = more binding, comparable within an allelic series) | 12.9 upbm affinity estimate (log intensity, higher = more binding, comparable within an allelic series) |
| CCACTTAC | 13 upbm affinity estimate (log intensity, higher = more binding, comparable within an allelic series) | 12.6 upbm affinity estimate (log intensity, higher = more binding, comparable within an allelic series) | 12.9 upbm affinity estimate (log intensity, higher = more binding, comparable within an allelic series) | 12.4 upbm affinity estimate (log intensity, higher = more binding, comparable within an allelic series) | 12.2 upbm affinity estimate (log intensity, higher = more binding, comparable within an allelic series) | 13.7 upbm affinity estimate (log intensity, higher = more binding, comparable within an allelic series) | 13 upbm affinity estimate (log intensity, higher = more binding, comparable within an allelic series) | 11 upbm affinity estimate (log intensity, higher = more binding, comparable within an allelic series) | 13.2 upbm affinity estimate (log intensity, higher = more binding, comparable within an allelic series) | 12.8 upbm affinity estimate (log intensity, higher = more binding, comparable within an allelic series) | 13.3 upbm affinity estimate (log intensity, higher = more binding, comparable within an allelic series) |
| GCACTTCA | 12.5 upbm affinity estimate (log intensity, higher = more binding, comparable within an allelic series) | 12.6 upbm affinity estimate (log intensity, higher = more binding, comparable within an allelic series) | 13 upbm affinity estimate (log intensity, higher = more binding, comparable within an allelic series) | 12.5 upbm affinity estimate (log intensity, higher = more binding, comparable within an allelic series) | 11.7 upbm affinity estimate (log intensity, higher = more binding, comparable within an allelic series) | 13.3 upbm affinity estimate (log intensity, higher = more binding, comparable within an allelic series) | 13.2 upbm affinity estimate (log intensity, higher = more binding, comparable within an allelic series) | 11.1 upbm affinity estimate (log intensity, higher = more binding, comparable within an allelic series) | 12.6 upbm affinity estimate (log intensity, higher = more binding, comparable within an allelic series) | 12.4 upbm affinity estimate (log intensity, higher = more binding, comparable within an allelic series) | 12.6 upbm affinity estimate (log intensity, higher = more binding, comparable within an allelic series) |
| GGCACTTA | 13.1 upbm affinity estimate (log intensity, higher = more binding, comparable within an allelic series) | 12.7 upbm affinity estimate (log intensity, higher = more binding, comparable within an allelic series) | 13.1 upbm affinity estimate (log intensity, higher = more binding, comparable within an allelic series) | 12.6 upbm affinity estimate (log intensity, higher = more binding, comparable within an allelic series) | 12.1 upbm affinity estimate (log intensity, higher = more binding, comparable within an allelic series) | 13.8 upbm affinity estimate (log intensity, higher = more binding, comparable within an allelic series) | 13.2 upbm affinity estimate (log intensity, higher = more binding, comparable within an allelic series) | 11.4 upbm affinity estimate (log intensity, higher = more binding, comparable within an allelic series) | 13.3 upbm affinity estimate (log intensity, higher = more binding, comparable within an allelic series) | 13 upbm affinity estimate (log intensity, higher = more binding, comparable within an allelic series) | 13.4 upbm affinity estimate (log intensity, higher = more binding, comparable within an allelic series) |
| CCACTTCA | 12.9 upbm affinity estimate (log intensity, higher = more binding, comparable within an allelic series) | 12.9 upbm affinity estimate (log intensity, higher = more binding, comparable within an allelic series) | 13.2 upbm affinity estimate (log intensity, higher = more binding, comparable within an allelic series) | 12.7 upbm affinity estimate (log intensity, higher = more binding, comparable within an allelic series) | 12 upbm affinity estimate (log intensity, higher = more binding, comparable within an allelic series) | 13.7 upbm affinity estimate (log intensity, higher = more binding, comparable within an allelic series) | 13.4 upbm affinity estimate (log intensity, higher = more binding, comparable within an allelic series) | 11 upbm affinity estimate (log intensity, higher = more binding, comparable within an allelic series) | 12.8 upbm affinity estimate (log intensity, higher = more binding, comparable within an allelic series) | 12.9 upbm affinity estimate (log intensity, higher = more binding, comparable within an allelic series) | 12.8 upbm affinity estimate (log intensity, higher = more binding, comparable within an allelic series) |
| AAGTACTT | 13.2 upbm affinity estimate (log intensity, higher = more binding, comparable within an allelic series) | 12.9 upbm affinity estimate (log intensity, higher = more binding, comparable within an allelic series) | 13.3 upbm affinity estimate (log intensity, higher = more binding, comparable within an allelic series) | 12.7 upbm affinity estimate (log intensity, higher = more binding, comparable within an allelic series) | 12.1 upbm affinity estimate (log intensity, higher = more binding, comparable within an allelic series) | 13.8 upbm affinity estimate (log intensity, higher = more binding, comparable within an allelic series) | 13.3 upbm affinity estimate (log intensity, higher = more binding, comparable within an allelic series) | 11.5 upbm affinity estimate (log intensity, higher = more binding, comparable within an allelic series) | 12.6 upbm affinity estimate (log intensity, higher = more binding, comparable within an allelic series) | 13 upbm affinity estimate (log intensity, higher = more binding, comparable within an allelic series) | 12.7 upbm affinity estimate (log intensity, higher = more binding, comparable within an allelic series) |
| AACACTTA | 12.7 upbm affinity estimate (log intensity, higher = more binding, comparable within an allelic series) | 12.5 upbm affinity estimate (log intensity, higher = more binding, comparable within an allelic series) | 12.8 upbm affinity estimate (log intensity, higher = more binding, comparable within an allelic series) | 12.4 upbm affinity estimate (log intensity, higher = more binding, comparable within an allelic series) | 11.8 upbm affinity estimate (log intensity, higher = more binding, comparable within an allelic series) | 13.6 upbm affinity estimate (log intensity, higher = more binding, comparable within an allelic series) | 12.9 upbm affinity estimate (log intensity, higher = more binding, comparable within an allelic series) | 11.3 upbm affinity estimate (log intensity, higher = more binding, comparable within an allelic series) | 12.7 upbm affinity estimate (log intensity, higher = more binding, comparable within an allelic series) | 12.6 upbm affinity estimate (log intensity, higher = more binding, comparable within an allelic series) | 12.7 upbm affinity estimate (log intensity, higher = more binding, comparable within an allelic series) |
| ACACTTAA | 13 upbm affinity estimate (log intensity, higher = more binding, comparable within an allelic series) | 12.6 upbm affinity estimate (log intensity, higher = more binding, comparable within an allelic series) | 13 upbm affinity estimate (log intensity, higher = more binding, comparable within an allelic series) | 12.5 upbm affinity estimate (log intensity, higher = more binding, comparable within an allelic series) | 12 upbm affinity estimate (log intensity, higher = more binding, comparable within an allelic series) | 13.8 upbm affinity estimate (log intensity, higher = more binding, comparable within an allelic series) | 13.1 upbm affinity estimate (log intensity, higher = more binding, comparable within an allelic series) | 11.5 upbm affinity estimate (log intensity, higher = more binding, comparable within an allelic series) | 12.7 upbm affinity estimate (log intensity, higher = more binding, comparable within an allelic series) | 12.8 upbm affinity estimate (log intensity, higher = more binding, comparable within an allelic series) | 12.8 upbm affinity estimate (log intensity, higher = more binding, comparable within an allelic series) |
